Laboratory results from PubChem BioAssay AID2810 (NMMLSC, 2010).
Screen size: about 1,200 compounds; about 65 (5%) were called active.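 How the source made its calls: active means at either tested dose, response and 90th-percentile vesicle-stain brightness of CD8 cells under set limits and under 9% cells vesicle-bound; inactive means the rest.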 Only a selection was taken, and actives are over-represented in it overall.

Test: modulators of CD8 T cell-vesicle binding, confirmation, cherry-picked primary hits, two concentrations (AID 2810);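 on percent response (vesicle binding): ratio of mean FL2 vesicle stain of CD8+ cells to that row's control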
Details: 2C CD8+ T cell-vesicle binding, flow cytometry; for double positive events: CD8+/vesicle+ events
[1] = at 15.4 µM, stronger effect = lower value

In the case of `CCOc1ccc(CCNC(=O)c2cccc(-n3cnnn3)c2)cc1OCC`, the double positive events (at 7.7 µM) is reported as 7.9%, the double positive events [1] is reported as 4.2% and the percent response (vesicle binding) [1] is reported as 39.3% (active). For the same molecule, the percent response (vesicle binding) (response, at 7.7 µM) was 237%.
With `O=C(NCCN1CCN(c2ccccc2)CC1)c1cccc(Br)c1` the double positive events (at 7.7 µM) was 24.2%, the double positive events [1] was 13.3% and the percent response (vesicle binding) [1] was 252% (inactive). The percent response (vesicle binding) (response, at 7.7 µM) was 278%.
For `CCOC(=O)CSc1nnc(-c2ccc(Cl)cc2Cl)o1`, the double positive events (at 7.7 µM) was 16.3%, the double positive events [1] was 10.1% and the percent response (vesicle binding) [1] was 118% (inactive). For the same molecule, the percent response (vesicle binding) (response, at 7.7 µM) was 276%.
In the case of `Cc1ccc(-n2ncc3c(N4CCCC(C)C4)ncnc32)c(C)c1` (stereo unspecified), the double positive events (at 7.7 µM) is reported as 15.4%, the double positive events [1] is reported as 13.3% and the percent response (vesicle binding) [1] is reported as 312% (inactive). The percent response (vesicle binding) (response, at 7.7 µM) was 283%.
With `CCn1nc(C(=O)NCCc2ccc3c(c2)OCCO3)c2ccccc2c1=O` the double positive events (at 7.7 µM) was 9.8%, the double positive events [1] was 15.2% and the percent response (vesicle binding) [1] was 173% (inactive). The percent response (vesicle binding) (response, at 7.7 µM) was 148%.
In the case of `CCOC(=O)c1c(C=O)c2ccccc2n1CC`, the double positive events (at 7.7 µM) is reported as 17.9%, the double positive events [1] is reported as 3% and the percent response (vesicle binding) [1] is reported as 28.6% (active). The percent response (vesicle binding) (response, at 7.7 µM) was 287%.
For `Cc1cccc(C(=O)OCC(=O)Nc2ccc3c(c2)OCCO3)c1O`, the double positive events (at 7.7 µM) was 10.2%, the double positive events [1] was 29.9% and the percent response (vesicle binding) [1] was 717% (inactive). It also gave a percent response (vesicle binding) (response, at 7.7 µM) of 113%.
With `CC(C)(C)NC(=O)CON=C1c2ccccc2-c2ccccc21` the double positive events (at 7.7 µM) was 8.8%, the double positive events [1] was 30.6% and the percent response (vesicle binding) [1] was 361% (inactive). The percent response (vesicle binding) (response, at 7.7 µM) was 203%.
With `CCOC(=O)c1c(O)c2cc(Cl)ccc2n(CC)c1=O` the double positive events (at 7.7 µM) was 10.9%, the double positive events [1] was 12% and the percent response (vesicle binding) [1] was 102% (inactive). The percent response (vesicle binding) (response, at 7.7 µM) was 127%.
For `Cc1ccc(CONC(=O)c2cccc([N+](=O)[O-])c2)cc1`, the double positive events (at 7.7 µM) was 27.4%, the double positive events [1] was 16.3% and the percent response (vesicle binding) [1] was 328% (inactive). It also gave a percent response (vesicle binding) (response, at 7.7 µM) of 576%.
In the case of `CCCNC(=O)c1nc2ncc(Br)cn2n1`, the double positive events (at 7.7 µM) is reported as 15.3%, the double positive events [1] is reported as 1% and the percent response (vesicle binding) [1] is reported as 43% (active). It also gave a percent response (vesicle binding) (response, at 7.7 µM) of 231%.
With `CCOC(=O)CSc1nc(C)nc2c1sc1nc(C)c(C(C)=O)c(-c3ccc(OC)cc3)c12` the double positive events (at 7.7 µM) was 22.7%, the double positive events [1] was 7.5% and the percent response (vesicle binding) [1] was 128% (inactive). For the same molecule, the percent response (vesicle binding) (response, at 7.7 µM) was 327%.
With `CCOc1ccc(/C(O)=C2/C(=O)C(=O)N(CCN(CC)CC)C2c2cccs2)cc1` (stereo unspecified) the double positive events (at 7.7 µM) was 17.2%, the double positive events [1] was 26.6% and the percent response (vesicle binding) [1] was 300% (inactive). The percent response (vesicle binding) (response, at 7.7 µM) was 187%.
In the case of `CN(Cc1ccccc1)C(=O)c1ccc(NC(=O)Cc2cccc(NC(=O)C3CCCN(C(=O)C4CCC4)C3)c2)cc1` (stereo unspecified), the double positive events (at 7.7 µM) is reported as 7.8%, the double positive events [1] is reported as 4.3% and the percent response (vesicle binding) [1] is reported as 54.8% (active). For the same molecule, the percent response (vesicle binding) (response, at 7.7 µM) was 219%.
For `COc1cc(OC)cc(C(=O)NC(C(=O)Nc2ccc3c(c2)CCC3)C(C)C)c1` (stereo unspecified), the double positive events (at 7.7 µM) was 8.9%, the double positive events [1] was 21% and the percent response (vesicle binding) [1] was 368% (inactive). The percent response (vesicle binding) (response, at 7.7 µM) was 147%.
For `c1coc(-c2nc3c4c5c(sc4ncn3n2)CCCC5)c1`, the double positive events (at 7.7 µM) was 17.3%, the double positive events [1] was 13.1% and the percent response (vesicle binding) [1] was 71% (inactive). It also gave a percent response (vesicle binding) (response, at 7.7 µM) of 187%.
With `COc1ccccc1CNC(=O)c1ccc(N(C)S(=O)(=O)c2ccc(C)cc2)cc1` the double positive events (at 7.7 µM) was 17.5%, the double positive events [1] was 5.4% and the percent response (vesicle binding) [1] was 41.2% (active). For the same molecule, the percent response (vesicle binding) (response, at 7.7 µM) was 152%.
With `CC(=O)COc1ccc2c(-c3ccccc3)cc(=O)oc2c1` the double positive events (at 7.7 µM) was 10.8%, the double positive events [1] was 8.7% and the percent response (vesicle binding) [1] was 123% (inactive). It also gave a percent response (vesicle binding) (response, at 7.7 µM) of 165%.
For `COc1ccc(NS(=O)(=O)c2cc(NC(=O)C3CC3)ccc2N2CCCCC2)cc1`, the double positive events (at 7.7 µM) was 9.3%, the double positive events [1] was 3.4% and the percent response (vesicle binding) [1] was 36.1% (active). It also gave a percent response (vesicle binding) (response, at 7.7 µM) of 138%.
With `COc1ccc(N(CC(=O)NCCC2=CCCCC2)S(=O)(=O)c2ccc(C)cc2)cc1OC` the double positive events (at 7.7 µM) was 8.6%, the double positive events [1] was 22.9% and the percent response (vesicle binding) [1] was 140% (inactive). For the same molecule, the percent response (vesicle binding) (response, at 7.7 µM) was 96.7%.
For `COc1cc(CNCc2cccnc2)ccc1OCC(=O)NC1CCCCC1`, the double positive events (at 7.7 µM) was 18.4%, the double positive events [1] was 5.7% and the percent response (vesicle binding) [1] was 32.6% (active). It also gave a percent response (vesicle binding) (response, at 7.7 µM) of 303%.
For `CCOc1ccccc1NC(=O)CN(c1ccc(C)cc1)S(=O)(=O)c1c(C)noc1C`, the double positive events (at 7.7 µM) was 30.1%, the double positive events [1] was 16.7% and the percent response (vesicle binding) [1] was 129% (inactive). The percent response (vesicle binding) (response, at 7.7 µM) was 502%.
With `C/C(=N\Nc1nc2ccccc2[nH]1)c1cc2ccccc2o1` the double positive events (at 7.7 µM) was 14.4%, the double positive events [1] was 31.4% and the percent response (vesicle binding) [1] was 271% (inactive). The percent response (vesicle binding) (response, at 7.7 µM) was 266%.
In the case of `COc1cc(CC(=O)OCC(=O)NCc2ccc(C)cc2)cc(OC)c1OC`, the double positive events (at 7.7 µM) is reported as 12.7%, the double positive events [1] is reported as 21.2% and the percent response (vesicle binding) [1] is reported as 138% (inactive). For the same molecule, the percent response (vesicle binding) (response, at 7.7 µM) was 165%.
In the case of `CCOC(=O)C1(Cc2cccc(OC)c2)CCN(C/C=C/c2ccccc2)CC1`, the double positive events (at 7.7 µM) is reported as 25.8%, the double positive events [1] is reported as 11% and the percent response (vesicle binding) [1] is reported as 119% (inactive). It also gave a percent response (vesicle binding) (response, at 7.7 µM) of 269%.
With `O=C(O)CCc1ccc(S(=O)(=O)N2CCOCC2)cc1` the double positive events (at 7.7 µM) was 20.5%, the double positive events [1] was 28.7% and the percent response (vesicle binding) [1] was 274% (inactive). It also gave a percent response (vesicle binding) (response, at 7.7 µM) of 233%.
For `COc1ccc(Cc2nc(-c3ccccn3)no2)cc1`, the double positive events (at 7.7 µM) was 34.9%, the double positive events [1] was 19.8% and the percent response (vesicle binding) [1] was 702% (inactive). It also gave a percent response (vesicle binding) (response, at 7.7 µM) of 360%.
With `CC(NS(=O)(=O)c1ccc(Cl)c(Cl)c1)C(=O)OCC(=O)N1CCCCCC1` (stereo unspecified) the double positive events (at 7.7 µM) was 27.5%, the double positive events [1] was 12.9% and the percent response (vesicle binding) [1] was 182% (inactive). For the same molecule, the percent response (vesicle binding) (response, at 7.7 µM) was 284%.
For `O=S(=O)(NN=C1CCCCCCC1)c1ccc(Br)cc1`, the double positive events (at 7.7 µM) was 13.7%, the double positive events [1] was 7.3% and the percent response (vesicle binding) [1] was 144% (inactive). It also gave a percent response (vesicle binding) (response, at 7.7 µM) of 120%.
In the case of `CCC(C)c1ccc(NC(=O)NCc2cccnc2)cc1` (stereo unspecified), the double positive events (at 7.7 µM) is reported as 8.6%, the double positive events [1] is reported as 27.9% and the percent response (vesicle binding) [1] is reported as 260% (inactive). The percent response (vesicle binding) (response, at 7.7 µM) was 356%.
For `CCOCC(=O)Nc1ccc(S(=O)(=O)N2CCC(c3nc4ccccc4[nH]3)CC2)cc1`, the double positive events (at 7.7 µM) was 7.3%, the double positive events [1] was 21.4% and the percent response (vesicle binding) [1] was 156% (inactive). The percent response (vesicle binding) (response, at 7.7 µM) was 124%.
In the case of `O=C(NCCC1=CCCCC1)C(=O)NCC(c1ccco1)N1CCN(c2ccccc2F)CC1` (stereo unspecified), the double positive events (at 7.7 µM) is reported as 36.4%, the double positive events [1] is reported as 10.7% and the percent response (vesicle binding) [1] is reported as 201% (inactive). The percent response (vesicle binding) (response, at 7.7 µM) was 264%.
In the case of `Cc1cc(C)cc(NC(=O)C(=O)NCCCN2CCCC2=O)c1`, the double positive events (at 7.7 µM) is reported as 10%, the double positive events [1] is reported as 9.4% and the percent response (vesicle binding) [1] is reported as 138% (inactive). The percent response (vesicle binding) (response, at 7.7 µM) was 150%.
In the case of `COc1ccc(C2=Nc3cc(C)ccc3OC2)cc1`, the double positive events (at 7.7 µM) is reported as 12.1%, the double positive events [1] is reported as 2% and the percent response (vesicle binding) [1] is reported as 53.5% (active). For the same molecule, the percent response (vesicle binding) (response, at 7.7 µM) was 546%.
